Sampled rows, rich in hits. Any-hit rate of the full collection: about 4.6%.
KKLEB tox = reduces viability of KKLEB cystic fibrosis airway cells. KKLEB CF airway cells viability, ATPlite luminescence, overnight; active compounds read low; cells stimulated with P. aeruginosa culture filtrate. activity change (cytotoxicity), % at 5 µM. actives 0.36% (n = 360,000). AID 602141;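 active means corrected activity change at or below -50% at 5 µM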
CF NFkB block = inhibitors of cystic fibrosis induced NF-kB | AID 588850 | actives 0.86% (n = 360,000) | KKLEB NF-kB-GFP reporter, PAF-induced, GFP fluorescence overnight | inhibition, % at 5 µM;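 active means at least 50% inhibition at 5 µM, scaled per plate between neutral and stimulator controls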;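 further: PAF is a Pseudomonas aeruginosa culture filtrate used as stimulus; plate controls were PAF-stimulated DMSO wells for no effect and unstimulated DMSO wells for full effect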
HIF-2a inh = inhibitors of HIF-2a. actives 0.72% (n = 360,000). inhibition, % at 18.8 µM. 786-0 RCC cells HIF-2a reporter, luciferase luminescence, overnight. AID 624352;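 active means inhibition of the luminescence signal of 40% or more relative to plate controls, in a single-dose primary screen at 18.75 µM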
ABHD5 PLIN5 PPI = ABHD5-PLIN5 protein interaction inhibition; inhibition, % at 4 µM; AID 602281; actives 0.78% (n = 360,000); Split G. princeps luciferase complementation, luminescence, 4 h;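 active means inhibition above the mean inhibition across every tested compound plus 3 SD, cut at about 22% in these data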;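 further: 0% = DMSO only wells and the 100% control is not disclosed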
Mdm2-MdmX inh = human Mdm2/MdmX binding inhibition. O15151+Q00987. SaOS-2 split-luciferase Mdm2/MdmX complementation, luminescence. inhibition, % at 8 µM. actives 3% (n = 330,000);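 active means inhibition of at least 50% at 8 µM in the primary screen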
Target sequence (O15151 whole entry, looked up): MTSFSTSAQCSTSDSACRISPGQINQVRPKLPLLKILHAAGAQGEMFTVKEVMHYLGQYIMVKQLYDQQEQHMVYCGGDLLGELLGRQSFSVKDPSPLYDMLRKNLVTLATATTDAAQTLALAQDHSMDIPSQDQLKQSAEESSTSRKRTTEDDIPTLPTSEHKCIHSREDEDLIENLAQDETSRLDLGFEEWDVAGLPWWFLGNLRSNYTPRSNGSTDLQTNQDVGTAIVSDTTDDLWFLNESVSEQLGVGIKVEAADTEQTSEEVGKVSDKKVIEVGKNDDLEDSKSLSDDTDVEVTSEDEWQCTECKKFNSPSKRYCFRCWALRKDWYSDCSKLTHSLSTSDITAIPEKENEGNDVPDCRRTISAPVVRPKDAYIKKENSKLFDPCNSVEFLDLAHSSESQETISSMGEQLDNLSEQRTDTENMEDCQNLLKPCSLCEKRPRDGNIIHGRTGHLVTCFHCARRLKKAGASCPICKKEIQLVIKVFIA
Target sequence (Q00987 whole entry, looked up): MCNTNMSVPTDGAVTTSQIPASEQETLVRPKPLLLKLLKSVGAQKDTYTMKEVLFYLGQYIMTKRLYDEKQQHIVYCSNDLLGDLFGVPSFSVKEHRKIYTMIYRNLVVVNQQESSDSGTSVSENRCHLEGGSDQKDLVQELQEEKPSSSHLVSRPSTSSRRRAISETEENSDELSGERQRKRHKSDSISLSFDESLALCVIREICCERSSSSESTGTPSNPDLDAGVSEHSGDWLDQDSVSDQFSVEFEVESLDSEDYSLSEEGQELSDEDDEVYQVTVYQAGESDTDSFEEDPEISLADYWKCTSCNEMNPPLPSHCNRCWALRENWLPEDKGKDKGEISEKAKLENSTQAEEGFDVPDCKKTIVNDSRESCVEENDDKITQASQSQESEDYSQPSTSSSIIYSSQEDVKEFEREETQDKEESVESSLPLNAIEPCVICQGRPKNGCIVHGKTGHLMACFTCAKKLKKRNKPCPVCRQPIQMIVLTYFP
Peg3 promoter = Peg3 promoter activity inhibition; HeLa PEG-Prom luciferase reporter, luminescence, overnight; inhibition, % at 20 µM; actives 1.7% (n = 360,000); AID 588405;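 active means inhibition of at least 50% at 20 µM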
Numbers without * were called inactive; ! = a repeat was not active.

For CCC(C)(C)NC(=O)CN(C(=O)C(=O)Nc1ccc2c(c1)OCCO2)C1CC1 the results were KKLEB tox -7, CF NFkB block 4, HIF-2a inh -26, ABHD5 PLIN5 PPI 0, Mdm2-MdmX inh -12 and Peg3 promoter -23.
`CCCCn1c(N)c(N(CC(C)C)C(=O)c2oc3c(Cl)cccc3c2C)c(=O)[nH]c1=O` gave KKLEB tox -4, CF NFkB block 15, HIF-2a inh 12, ABHD5 PLIN5 PPI -1, Mdm2-MdmX inh 6 and Peg3 promoter 11.
`CC(=O)Nc1cccc(C(=O)/C=C/c2cccs2)c1` gave KKLEB tox -10, CF NFkB block -6, HIF-2a inh -74, ABHD5 PLIN5 PPI 22* and Peg3 promoter -135.
CCn1c(=O)c(C(=O)NNS(=O)(=O)c2ccc(Br)cc2)c(O)c2ccccc21 was read as KKLEB tox -6, CF NFkB block 4, HIF-2a inh 18, ABHD5 PLIN5 PPI -4, Mdm2-MdmX inh 42 and Peg3 promoter 13.
For O=C(NCc1cccs1)c1nc2c(nnn2Cc2ccccc2Cl)c(=O)[nH]1 the results were KKLEB tox -76*, CF NFkB block 88*, HIF-2a inh 76*, ABHD5 PLIN5 PPI -1 and Peg3 promoter 104*.
OC(CNCCC1C=Nc2ccccc21)Cn1c2ccc(Cl)cc2c2cc(Cl)ccc21 (stereo not drawn) was read as KKLEB tox -30, CF NFkB block 31, HIF-2a inh 14, ABHD5 PLIN5 PPI 20 and Peg3 promoter 102*.
CCOC(=O)Nc1cc(OC)cc2ccc(C)nc12 was read as KKLEB tox -19, CF NFkB block 11, HIF-2a inh 3, ABHD5 PLIN5 PPI 5 and Peg3 promoter 3.
For O=C1NC(=O)C(=CC=Cc2ccccc2)S1 the results were KKLEB tox -17, CF NFkB block -8, HIF-2a inh -214, ABHD5 PLIN5 PPI 1 and Peg3 promoter -198.
COCCCNC(=O)C[C@H]1C[C@H](C(=O)N2CCCCC2)[C@@]2(CCc3ccccc3)c3[nH]c4ccc(Cl)cc4c3CCN2C1=O was read as KKLEB tox -7, CF NFkB block 2, HIF-2a inh 10, ABHD5 PLIN5 PPI -4, Mdm2-MdmX inh 32 and Peg3 promoter 29.
For Nc1nc(Nc2ccc(Cl)cc2)nc2ccccc12 the results were KKLEB tox -55*, CF NFkB block 8, HIF-2a inh -76, ABHD5 PLIN5 PPI 2, Mdm2-MdmX inh -129 and Peg3 promoter -48.
For COc1ccc(-c2csc(NC(=O)CCCc3nc4ccccc4c(=O)[nH]3)n2)cc1OC the results were KKLEB tox 4, CF NFkB block 12, HIF-2a inh 0, ABHD5 PLIN5 PPI 5, Mdm2-MdmX inh 26 and Peg3 promoter 9.
For Clc1ccc(-c2csc3ncnc(NCCN4CCOCC4)c23)cc1 the results were KKLEB tox -13, CF NFkB block 44, HIF-2a inh 22, ABHD5 PLIN5 PPI 3, Mdm2-MdmX inh 45 and Peg3 promoter 14.
For COc1ccc(CNC(=O)[C@H](Cc2ccccc2)NC(=O)CC[C@H]2O[C@@H](n3ccc(=O)[nH]c3=O)[C@H](O)[C@@H]2O)cc1 the results were KKLEB tox -6, CF NFkB block -7, HIF-2a inh 9, ABHD5 PLIN5 PPI -5 and Peg3 promoter 6.
O=C1CC2(CCN(C(=O)COc3ccc(Cl)cc3)CC2)Oc2ccccc21 was read as KKLEB tox -21, CF NFkB block 13, HIF-2a inh 14, ABHD5 PLIN5 PPI 6, Mdm2-MdmX inh 13 and Peg3 promoter 5.
`CC(NC(=O)OC(C)(C)C)C(=O)Oc1cc2oc(=O)cc(-c3ccccc3)c2cc1Cl` (stereo not drawn) gave KKLEB tox -18, CF NFkB block 82*, HIF-2a inh -18, ABHD5 PLIN5 PPI -4, Mdm2-MdmX inh 16 and Peg3 promoter -7.

Source: PubChem (several laboratories)
